# Numbering of substitutions follows the chain as printed.
# Key:
# Assay in all cases: PBM; 200 nM protein, PBS
# Conditions in all cases: dsDNA, one strand shown
# [1] = target: HOXA2 (Homo sapiens, UniProt O43364 129-215, R185T)
# [2] = target: HOXA2 (Homo sapiens, UniProt O43364 129-215, R185K)
# [3] = target: HOXA2 (Homo sapiens, UniProt O43364 129-215, Y150S)
# [4] = target: HOXA2 (Homo sapiens, UniProt O43364 129-215)
# [5] = target: HOXA4 (Homo sapiens, UniProt Q00056 201-287, R217L)
# [6] = target: HOXA4 (Homo sapiens, UniProt Q00056 201-287)
# [7] = target: ALX3 (Homo sapiens, UniProt O95076 139-225, N203Q)
# [8] = target: ALX3 (Homo sapiens, UniProt O95076 139-225)
# [9] = target: ALX3 (Homo sapiens, UniProt O95076 139-225, N203S)
# [10] = target: T1, NKX2-6 (Homo sapiens, UniProt A6NCS4 118-204)
# T1 sequence: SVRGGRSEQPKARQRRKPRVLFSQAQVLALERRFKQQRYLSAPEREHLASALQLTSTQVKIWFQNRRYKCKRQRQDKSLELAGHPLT
# [11] = target: T2, NKX2-6 (Homo sapiens, UniProt A6NCS4 118-204, F151L)
# T2 sequence: T1 sequence with F34L
# [12] = target: HOXD13 (Homo sapiens, UniProt P35453 263-343)
# [13] = target: HOXD13 (Homo sapiens, UniProt P35453 263-343, T313A)
# [14] = target: MSX2 (Homo sapiens, UniProt P35548 130-214)
# [15] = target: MSX2 (Homo sapiens, UniProt P35548 130-214, F161Y)
# [16] = target: HOXB9 (Homo sapiens, UniProt P17482 171-250)
# [17] = target: HOXB9 (Homo sapiens, UniProt P17482 171-250, R186Q)
# [18] = target: T3, SIX6 (Homo sapiens, UniProt O95475 114-200, T139Q)
# T3 sequence: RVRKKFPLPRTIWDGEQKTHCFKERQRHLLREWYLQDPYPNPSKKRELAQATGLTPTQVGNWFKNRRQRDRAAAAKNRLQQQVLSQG
# [19] = target: T4, NKX2-6 (Homo sapiens, UniProt A6NCS4 118-204, R150C)
# T4 sequence: T1 sequence with R33C
# [20] = target: CRX (Homo sapiens, UniProt O43186 26-111, R41L)
# [21] = target: HOXB6 (Homo sapiens, UniProt P17509 132-218)
# Sequence of HOXB6 (P17509 132-218): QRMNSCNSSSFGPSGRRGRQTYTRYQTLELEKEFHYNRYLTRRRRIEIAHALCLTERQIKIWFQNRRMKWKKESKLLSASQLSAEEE
# Sequence of HOXB9 (Homo sapiens, UniProt P17482 171-250, R186Q) (P17482 171-250 R186Q): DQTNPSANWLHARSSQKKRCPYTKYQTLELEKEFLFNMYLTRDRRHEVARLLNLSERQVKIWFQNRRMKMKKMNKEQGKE
# Sequence of HOXB9 (Homo sapiens, UniProt P17482 171-250) (P17482 171-250): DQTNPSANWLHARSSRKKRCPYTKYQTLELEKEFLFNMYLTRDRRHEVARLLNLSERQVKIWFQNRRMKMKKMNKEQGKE
# Sequence of HOXA2 (Homo sapiens, UniProt O43364 129-215, R185T) (O43364 129-215 R185T): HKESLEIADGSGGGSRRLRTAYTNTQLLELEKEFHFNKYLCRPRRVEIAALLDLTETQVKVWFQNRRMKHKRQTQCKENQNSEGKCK
# Sequence of HOXA2 (Homo sapiens, UniProt O43364 129-215, Y150S) (O43364 129-215 Y150S): as the sequence (O43364 129-215 R185T) above, with Y22S, T57R counted along it
# Sequence of HOXA4 (Homo sapiens, UniProt Q00056 201-287, R217L) (Q00056 201-287 R217L): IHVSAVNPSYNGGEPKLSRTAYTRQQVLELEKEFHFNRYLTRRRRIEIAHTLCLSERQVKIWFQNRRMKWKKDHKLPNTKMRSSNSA
# Sequence of HOXA2 (Homo sapiens, UniProt O43364 129-215, R185K) (O43364 129-215 R185K): as the sequence (O43364 129-215 R185T) above, with T57K counted along it
# Sequence of MSX2 (Homo sapiens, UniProt P35548 130-214) (P35548 130-214): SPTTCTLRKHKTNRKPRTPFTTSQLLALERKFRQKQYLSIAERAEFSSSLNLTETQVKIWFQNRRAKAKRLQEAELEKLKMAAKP
# Sequence of ALX3 (Homo sapiens, UniProt O95076 139-225, N203Q) (O95076 139-225 N203Q): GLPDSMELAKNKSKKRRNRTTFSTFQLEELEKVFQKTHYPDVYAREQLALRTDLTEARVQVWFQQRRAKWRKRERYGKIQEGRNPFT
# Sequence of MSX2 (Homo sapiens, UniProt P35548 130-214, F161Y) (P35548 130-214 F161Y): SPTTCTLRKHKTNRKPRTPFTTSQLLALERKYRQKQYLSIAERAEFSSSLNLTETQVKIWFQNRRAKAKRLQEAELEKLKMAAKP
# Sequence of HOXA2 (Homo sapiens, UniProt O43364 129-215) (O43364 129-215): as the sequence (O43364 129-215 R185T) above, with T57R counted along it
# Sequence of ALX3 (Homo sapiens, UniProt O95076 139-225) (O95076 139-225): as the sequence (O95076 139-225 N203Q) above, with Q65N counted along it
# Sequence of CRX (O43186 26-111 R41L): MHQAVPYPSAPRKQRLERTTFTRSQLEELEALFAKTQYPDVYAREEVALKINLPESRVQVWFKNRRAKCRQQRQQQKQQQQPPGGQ
# Sequence of HOXD13 (Homo sapiens, UniProt P35453 263-343) (P35453 263-343): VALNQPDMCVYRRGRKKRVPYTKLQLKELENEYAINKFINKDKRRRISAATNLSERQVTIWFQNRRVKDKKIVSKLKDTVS
# Sequence of HOXD13 (Homo sapiens, UniProt P35453 263-343, T313A) (P35453 263-343 T313A): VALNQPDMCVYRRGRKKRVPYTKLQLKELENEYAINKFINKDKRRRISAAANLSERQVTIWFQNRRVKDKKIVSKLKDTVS
# Sequence of ALX3 (Homo sapiens, UniProt O95076 139-225, N203S) (O95076 139-225 N203S): as the sequence (O95076 139-225 N203Q) above, with Q65S counted along it
# Sequence of HOXA4 (Homo sapiens, UniProt Q00056 201-287) (Q00056 201-287): as the sequence (Q00056 201-287 R217L) above, with L17R counted along it
sequence,measurement,setting,value
CTACGCCC,binding signal,[1],"7.29 upbm affinity estimate (log intensity, higher = more binding, comparable within an allelic series)"
same,binding signal,[2],"10.3 upbm affinity estimate (log intensity, higher = more binding, comparable within an allelic series)"
same,binding signal,[3],"10.5 upbm affinity estimate (log intensity, higher = more binding, comparable within an allelic series)"
same,binding signal,[4],"7.38 upbm affinity estimate (log intensity, higher = more binding, comparable within an allelic series)"
CTACATTA,binding signal,[1],"10.6 upbm affinity estimate (log intensity, higher = more binding, comparable within an allelic series)"
same,binding signal,[2],"12.2 upbm affinity estimate (log intensity, higher = more binding, comparable within an allelic series)"
same,binding signal,[3],"10.8 upbm affinity estimate (log intensity, higher = more binding, comparable within an allelic series)"
same,binding signal,[4],"10.8 upbm affinity estimate (log intensity, higher = more binding, comparable within an allelic series)"
AAAAATAT,binding signal,[5],"10.8 upbm affinity estimate (log intensity, higher = more binding, comparable within an allelic series)"
same,binding signal,[6],"11.1 upbm affinity estimate (log intensity, higher = more binding, comparable within an allelic series)"
ACATTAGC,binding signal,[5],"10.8 upbm affinity estimate (log intensity, higher = more binding, comparable within an allelic series)"
AATGTGAA,binding signal,[7],"8.3 upbm affinity estimate (log intensity, higher = more binding, comparable within an allelic series)"
same,binding signal,[8],"9.35 upbm affinity estimate (log intensity, higher = more binding, comparable within an allelic series)"
same,binding signal,[9],"8.37 upbm affinity estimate (log intensity, higher = more binding, comparable within an allelic series)"
ATATAGTA,binding signal,[7],"8.55 upbm affinity estimate (log intensity, higher = more binding, comparable within an allelic series)"
CCTATTTA,binding signal,[10],"11.2 upbm affinity estimate (log intensity, higher = more binding, comparable within an allelic series)"
same,binding signal,[11],"9.86 upbm affinity estimate (log intensity, higher = more binding, comparable within an allelic series)"
TGTGTAAA,binding signal,[12],"11.1 upbm affinity estimate (log intensity, higher = more binding, comparable within an allelic series)"
same,binding signal,[13],"11 upbm affinity estimate (log intensity, higher = more binding, comparable within an allelic series)"
CACACTAA,binding signal,[14],"10.8 upbm affinity estimate (log intensity, higher = more binding, comparable within an allelic series)"
same,binding signal,[15],"10.7 upbm affinity estimate (log intensity, higher = more binding, comparable within an allelic series)"
TAATAGTA,binding signal,[14],"11.7 upbm affinity estimate (log intensity, higher = more binding, comparable within an allelic series)"
same,binding signal,[15],"11.5 upbm affinity estimate (log intensity, higher = more binding, comparable within an allelic series)"
AAATCTTA,binding signal,[16],"9.84 upbm affinity estimate (log intensity, higher = more binding, comparable within an allelic series)"
same,binding signal,[17],"9.77 upbm affinity estimate (log intensity, higher = more binding, comparable within an allelic series)"
AAGATCAT,binding signal,[16],"9.78 upbm affinity estimate (log intensity, higher = more binding, comparable within an allelic series)"
same,binding signal,[17],"9.78 upbm affinity estimate (log intensity, higher = more binding, comparable within an allelic series)"
ATTACGTC,binding signal,[16],"10 upbm affinity estimate (log intensity, higher = more binding, comparable within an allelic series)"
same,binding signal,[17],"10.2 upbm affinity estimate (log intensity, higher = more binding, comparable within an allelic series)"
AGGTATCG,binding signal,[18],"11.1 upbm affinity estimate (log intensity, higher = more binding, comparable within an allelic series)"
CCGGTAGG,binding signal,[19],"9.6 upbm affinity estimate (log intensity, higher = more binding, comparable within an allelic series)"
GGCGATAA,binding signal,[16],"10.4 upbm affinity estimate (log intensity, higher = more binding, comparable within an allelic series)"
same,binding signal,[17],"10.3 upbm affinity estimate (log intensity, higher = more binding, comparable within an allelic series)"
AATGCAAT,binding signal,[16],"10.3 upbm affinity estimate (log intensity, higher = more binding, comparable within an allelic series)"
same,binding signal,[17],"10.2 upbm affinity estimate (log intensity, higher = more binding, comparable within an allelic series)"
GGGCCACC,binding signal,[19],"9.52 upbm affinity estimate (log intensity, higher = more binding, comparable within an allelic series)"
CCATTTTC,binding signal,[16],"10.1 upbm affinity estimate (log intensity, higher = more binding, comparable within an allelic series)"
same,binding signal,[17],"10 upbm affinity estimate (log intensity, higher = more binding, comparable within an allelic series)"
AACAAATA,binding signal,[16],"10.1 upbm affinity estimate (log intensity, higher = more binding, comparable within an allelic series)"
same,binding signal,[17],"9.97 upbm affinity estimate (log intensity, higher = more binding, comparable within an allelic series)"
ATGATTTA,binding signal,[16],"10.6 upbm affinity estimate (log intensity, higher = more binding, comparable within an allelic series)"
same,binding signal,[17],"10.4 upbm affinity estimate (log intensity, higher = more binding, comparable within an allelic series)"
CGTTTAAA,binding signal,[16],"10.2 upbm affinity estimate (log intensity, higher = more binding, comparable within an allelic series)"
same,binding signal,[17],"9.99 upbm affinity estimate (log intensity, higher = more binding, comparable within an allelic series)"
CTACTATA,binding signal,[16],"10.2 upbm affinity estimate (log intensity, higher = more binding, comparable within an allelic series)"
same,binding signal,[17],"10 upbm affinity estimate (log intensity, higher = more binding, comparable within an allelic series)"
CGGATCAC,binding signal,[18],"11.1 upbm affinity estimate (log intensity, higher = more binding, comparable within an allelic series)"
CGCCCGTC,binding signal,[19],"9.36 upbm affinity estimate (log intensity, higher = more binding, comparable within an allelic series)"
CCCGCCAG,binding signal,[19],"9.62 upbm affinity estimate (log intensity, higher = more binding, comparable within an allelic series)"
AAAGTGAG,binding signal,[19],"10.8 upbm affinity estimate (log intensity, higher = more binding, comparable within an allelic series)"
ACAGGGGG,binding signal,[19],"9.27 upbm affinity estimate (log intensity, higher = more binding, comparable within an allelic series)"
AAGTAATC,binding signal,[16],"9.94 upbm affinity estimate (log intensity, higher = more binding, comparable within an allelic series)"
same,binding signal,[17],"9.94 upbm affinity estimate (log intensity, higher = more binding, comparable within an allelic series)"
TAACTTAA,binding signal,[16],"10.2 upbm affinity estimate (log intensity, higher = more binding, comparable within an allelic series)"
same,binding signal,[17],"10.1 upbm affinity estimate (log intensity, higher = more binding, comparable within an allelic series)"
ATATCTTC,binding signal,[16],"10 upbm affinity estimate (log intensity, higher = more binding, comparable within an allelic series)"
same,binding signal,[17],"9.91 upbm affinity estimate (log intensity, higher = more binding, comparable within an allelic series)"
AGAAATTA,binding signal,[16],"10.7 upbm affinity estimate (log intensity, higher = more binding, comparable within an allelic series)"
same,binding signal,[17],"10.5 upbm affinity estimate (log intensity, higher = more binding, comparable within an allelic series)"
AAAATACC,binding signal,[16],"9.6 upbm affinity estimate (log intensity, higher = more binding, comparable within an allelic series)"
same,binding signal,[17],"9.45 upbm affinity estimate (log intensity, higher = more binding, comparable within an allelic series)"
CACTTCCA,binding signal,[19],"11 upbm affinity estimate (log intensity, higher = more binding, comparable within an allelic series)"
ATATTTCC,binding signal,[16],"9.97 upbm affinity estimate (log intensity, higher = more binding, comparable within an allelic series)"
same,binding signal,[17],"9.85 upbm affinity estimate (log intensity, higher = more binding, comparable within an allelic series)"
GGGGCCAC,binding signal,[19],"9.87 upbm affinity estimate (log intensity, higher = more binding, comparable within an allelic series)"
AATACAAT,binding signal,[16],"10 upbm affinity estimate (log intensity, higher = more binding, comparable within an allelic series)"
same,binding signal,[17],"9.98 upbm affinity estimate (log intensity, higher = more binding, comparable within an allelic series)"
ATTTAATC,binding signal,[16],"10.8 upbm affinity estimate (log intensity, higher = more binding, comparable within an allelic series)"
same,binding signal,[17],"10.7 upbm affinity estimate (log intensity, higher = more binding, comparable within an allelic series)"
same,binding signal,[20],"12.3 upbm affinity estimate (log intensity, higher = more binding, comparable within an allelic series)"
AGATACCC,binding signal,[18],"11.2 upbm affinity estimate (log intensity, higher = more binding, comparable within an allelic series)"
AACCCATT,binding signal,[16],"10.5 upbm affinity estimate (log intensity, higher = more binding, comparable within an allelic series)"
same,binding signal,[17],"10.4 upbm affinity estimate (log intensity, higher = more binding, comparable within an allelic series)"
TAAACTAA,binding signal,[16],"10.3 upbm affinity estimate (log intensity, higher = more binding, comparable within an allelic series)"
same,binding signal,[17],"10.1 upbm affinity estimate (log intensity, higher = more binding, comparable within an allelic series)"
CATTTAAA,binding signal,[16],"10.7 upbm affinity estimate (log intensity, higher = more binding, comparable within an allelic series)"
same,binding signal,[17],"10.6 upbm affinity estimate (log intensity, higher = more binding, comparable within an allelic series)"
CATAATCG,binding signal,[16],"10.5 upbm affinity estimate (log intensity, higher = more binding, comparable within an allelic series)"
same,binding signal,[17],"10.3 upbm affinity estimate (log intensity, higher = more binding, comparable within an allelic series)"
AATACCAT,binding signal,[16],"9.98 upbm affinity estimate (log intensity, higher = more binding, comparable within an allelic series)"
same,binding signal,[17],"9.96 upbm affinity estimate (log intensity, higher = more binding, comparable within an allelic series)"
same,binding signal,[21],"10.3 upbm affinity estimate (log intensity, higher = more binding, comparable within an allelic series)"
AATTGCTA,binding signal,[16],"10.7 upbm affinity estimate (log intensity, higher = more binding, comparable within an allelic series)"
same,binding signal,[17],"10.6 upbm affinity estimate (log intensity, higher = more binding, comparable within an allelic series)"
GATACCCA,binding signal,[18],"11.2 upbm affinity estimate (log intensity, higher = more binding, comparable within an allelic series)"
AATCAATA,binding signal,[16],"10.5 upbm affinity estimate (log intensity, higher = more binding, comparable within an allelic series)"
same,binding signal,[17],"10.4 upbm affinity estimate (log intensity, higher = more binding, comparable within an allelic series)"
AACATATG,binding signal,[16],"9.86 upbm affinity estimate (log intensity, higher = more binding, comparable within an allelic series)"
same,binding signal,[17],"9.84 upbm affinity estimate (log intensity, higher = more binding, comparable within an allelic series)"
TACTGTAA,binding signal,[16],"10.2 upbm affinity estimate (log intensity, higher = more binding, comparable within an allelic series)"
same,binding signal,[17],"10.1 upbm affinity estimate (log intensity, higher = more binding, comparable within an allelic series)"

# Source: article PMC11006913
